Inconclusive results are not listed. Unmarked numbers belong to inactive results. The source made the active and inactive calls. The call rests on the fitted dose curve; in most records, active means well fitted inhibition curve with a large enough effect; inconclusive means small, poorly fitted or top-dose-only effect, or effect the other way; inactive means flat fitted curve, though single readings scatter.
target: D(1A) dopamine receptor (Homo sapiens) (UniProt P21728); assay: HTS Assay for Allosteric Agonists of the Human D1 Dopamine Receptor: Primary Screen for Antagonists (AID 488983); conditions: D1 receptor cell assay, antagonist mode, qHTS titration; series mostly up to 41.8 µM; activity change, negative = inhibition: at the top concentration; further: nearly all actives have a fitted effect of over 65% in size
From the text: Dopamine receptors (DARs) are involved in the etiology and/or therapy of a number of neuropsychiatric and endocrine disorders. For instance, all receptor-based antiparkinsonian drugs work via stimulating the […] DAR subtype whereas all FDA-approved antipsychotic agents are antagonists of this receptor. […] There are three different types of allosteric modulators that we are seeking, two of which will stimulate or augment receptor signaling, allosteric agonists and potentiators, while the third, allosteric antagonists, will attenuate receptor signaling. The present primary screening assay measures compound agonism by tracking calcium flux in a […], inducible Hek293 Trex D1 cell line.
Freshly passaged cells are plated in 1536 well black, clear bottom plates at a density of 4000 cells/well in 3 ul of complete media containing 1x tetracycline inducer. After an overnight incubation at 30 C in 5% CO2, cells are loaded with 2 ul of the no wash Calcium Assay Kit (ABD Bioquest) and incubated at room temperature for 30 to 90 minutes. A 10 cycle (1 second/cycle) baseline measurement is taken and then the FDSS online 1536 pintool delivers 23 nl of compound library (as well as dopamine controls) to the plate. The plate is measured for kinetically at 1 cycle/sec for 180 seconds and is considered to be the agonist portion of the assay (eg, compounds which activate a positive calcium response during this portion are flagged as potential agonists). Following the 180 second read, 1 ul of an EC80 of dopamine is delivered by an onboard pipette head. Measurements are taken kinetically for an additional 180 seconds.
On the % scale 0 is the no-effect control and ±100 the full control effect; potency means the concentration at half of the fitted maximal effect.

Sequence of D(1A) dopamine receptor (Homo sapiens) (P21728 whole entry, looked up): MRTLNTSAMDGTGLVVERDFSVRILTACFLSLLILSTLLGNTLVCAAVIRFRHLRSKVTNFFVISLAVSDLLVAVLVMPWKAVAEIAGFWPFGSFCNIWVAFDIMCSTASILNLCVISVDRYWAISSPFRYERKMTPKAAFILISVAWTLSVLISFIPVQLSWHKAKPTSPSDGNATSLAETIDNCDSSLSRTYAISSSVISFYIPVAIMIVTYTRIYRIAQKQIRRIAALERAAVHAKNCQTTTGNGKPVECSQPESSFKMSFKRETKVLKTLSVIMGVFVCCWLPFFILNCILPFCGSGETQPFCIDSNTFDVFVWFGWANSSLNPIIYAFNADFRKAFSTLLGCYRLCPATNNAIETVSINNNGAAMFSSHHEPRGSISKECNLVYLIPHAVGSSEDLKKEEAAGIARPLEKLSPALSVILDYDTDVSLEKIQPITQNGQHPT

Compound | activity change, negative = inhibition [%] | Potency
NC(=O)C(=O)O | -0.954 | 
Oc1cc2c(cc1O)CN(C(=S)NCCc1ccc(Cl)cc1)CCC2 |  | 2 µM (active)
CN1CCc2cc(NC(=O)Nc3cccnc3)ccc21 | -8.97 | 
COc1cc(C(O)CO)ccc1OS(=O)(=O)O (stereo not given) | 2.29 | 
CC1OC1P(=O)(O)O (stereo not given) | -0.833 | 
CC(C)NC[C@@H](O)c1ccc(O)c(O)c1 | 12.2 | 
CCC1C(=O)OCC1Cc1cncn1C (stereo not given) |  | inactive
CN1[C@@H](CC(=O)c2ccccc2)CCC[C@H]1C[C@H](O)c1ccccc1 | -25.2 | 
CCN1/C(=C/C(C)=O)Sc2ccc(OC)cc21 | -1.48 | 
C[N+]1(C)CCC(OC(=O)C(c2ccccc2)c2ccccc2)CC1 | 8.91 | 
Cc1ccc(S(=O)(=O)/C=C/C#N)cc1 |  | 12.6 µM (active)
Oc1ccc(C2CNCc3sccc32)cc1O (stereo not given) |  | 0.199 µM (active)
Cc1cc2c(cc1Cl)N(C(=O)Nc1ccc(Oc3cccnc3C)nc1)CC2 |  | 14.1 µM (active)
CNC(=O)[C@H]1O[C@@H](n2cnc3c(NCc4ccc(N)cc4)ncnc32)[C@H](O)[C@@H]1O | 2.87 | 
O=P(O)(O)C(Cl)(Cl)P(=O)(O)O | 3.18 | 
CCCCCCCCCCCCCCCC(=O)OC(CC(=O)O)C[N+](C)(C)C (stereo not given) |  | 5.62 µM (active)
Brc1c(Br)c(Br)c2n[nH]nc2c1Br | -15.3 | 
COc1ccccc1CNCCCCCCNCCCCCCCCNCCCCCCNCc1ccccc1OC | -0.157 | 
N.N.N.N.N.N.N.N.N.N.N.N.N.N.O.O.[Ru+4].[Ru+5].[Ru+5] | -10.1 | 
O=C(O)[C@@H]1C[C@H](C(=O)O)N1 | 15.5 | 

Compound | activity change, negative = inhibition [%] | Potency
C[C@@H](NC(=O)/C(C#N)=C/c1ccc(O)c(O)c1)c1ccccc1 | 23.1 | 
CCCCCCCCCCCCCCCC(=O)NCC(COP(=O)([O-])OCC[N+](C)(C)C)OCC (stereo not given) |  | 10 µM (active)
COc1ccccc1N1CCN(CCN(C(=O)c2ccc(I)cc2)c2ccccn2)CC1 |  | 5.62 µM (active)
CN1CCc2ccccc2Cc2[nH]c3ccccc3c2CC1 |  | 0.355 µM (active)
O=C(Nc1ccccc1)c1cc([N+](=O)[O-])ccc1Cl | -10.3 | 
NCCNC(=O)c1ncsc1-c1cccc(F)c1 | -1.66 | 
C=CC(C)=C[C@@]1(C)SC(=O)C(C)=C1O | 9.7 | 
COc1cccc(OC)c1OCCNCC1COc2ccccc2O1 (stereo not given) |  | 0.316 µM (active)
O=C(O)c1cc(=O)c2ccccc2[nH]1 | 4.11 | 
C[C@@H](CN1CCC(Cc2ccccc2)CC1)[C@@H](O)c1ccc(O)cc1 |  | 14.1 µM (active)
CCCCN1CCC(n2c(=O)[nH]c3ccccc32)CC1 | -9.05 | 
N#C/C(=C\c1c[nH]c2ccccc12)C(=O)c1ccc(O)c(O)c1 | -0.0901 | 
Oc1cc(O)cc(/C=C/c2ccc(O)c(O)c2)c1 | 13.3 | 
CN(C)CCCO[C@@H]1[C@H]2OC(C)(C)O[C@H]2O[C@@H]1[C@H](O)CO | 9.13 | 
O=C(O)CCCC[C@@H]1CCSS1 | -15 | 
O=C1NC(O)=NC1(c1ccccc1)c1ccccc1 | 6.79 | 
Cn1cc(C2=C(c3ccc(Cl)cc3Cl)C(=O)NC2=O)c2ccccc21 | -12.6 | 
S=C(S)OC1CC2CC1C1CCCC21 (stereo not given) | -17.9 | 
CCCCC#Cc1nc(NC)c2ncn([C@@H]3O[C@H](CO)[C@@H](O)[C@H]3O)c2n1 | 12.7 | 
CC(N)C(=O)OC(C)(C)Cc1ccc(Cl)cc1 (stereo not given) | 17.2 | 
